Screening data as filed in PubChem.
TDP43 rescue – qHTS of TDP-43 Inhibitors. TDP-43 expressing yeast growth rescue, BacTiter-Glo, 24 h. AID 652104, 2013. 410,000 compounds, 1.8% hits. Potency, µM (series often up to 46.1 µM), for the others: at the top dose growth rescue (activation), actives largely listed as activators; also: potency is read from the fitted curve at half-maximal effect; % of control where 0% means no effect; nearly all actives have a fitted effect of over 50% in size
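Luminescence from BacTiter-Glo reports growth of TDP-43-expressing yeast after 24 hr at 30 deg C with compound. Cells were raffinose-pregrown to mid-log, then seeded in galactose medium at OD600=0.02.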
Mm-Cpn inhibitor – Inhibitors of TCP-1 ring complex (TRiC) of Methanococcus maripaludis (MmCpn): qHTS; Chaperonin Mm-Cpn (Methanococcus maripaludis); purified Mm-Cpn ATPase, ADP Transcreener TR-FRET; Potency, µM (top dose mostly 76.9 µM), without a hit: top-dose activity, negative = inhibition, most hits filed as inhibitors; 330,000 compounds, 0.031% hits; AID 504842, 2011; also: potency is read from the fitted curve at half-maximal effect; % is scaled to controls: 0 for no effect and ±100 for the full control effect; nearly all actives have a fitted effect of over 80% in size
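Measured: ADP formation by purified Mm-CPN. Conditions: 25 nM protein, 10 uM ATP, Tris pH 7.4 with Mg2+, K+ and DTT, 37°C for 30 min. Detection: Transcreener HTRF after 30 min at room temperature.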
FUS suppressor – qHTS for Suppressors of FUS Proteinopathy: Primary screen using FUS-linked yeast assay; S. cerevisiae FUS-expressing, growth rescue, OD600, 24 h; Potency, µM (titrated, usually from 76.6 µM), usual class: activators; 390,000 compounds, 0.24% hits;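 also: potency is read from the fitted curve at half-maximal effect; plate controls were DMSO vehicle for no effect and reference control for full effect; nearly all actives have a fitted effect of over 55% in size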
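Yeast expressing FUS under galactose induction, OD 0.005 in 2% galactose medium; compounds in a dilution series, 24 h at 30C. Growth rescue by absorbance at 600 nm; CP55940 positive control, DMSO negative.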
Abeta yeast res – qHTS for compounds that reverse cellular toxicity of Amyloid beta (A-beta) peptide in yeast: Primary Screen. yeast expressing A-beta42, growth rescue, OD600, 48 h; response scale: 0% DMSO, 100% iron-clioquinol control. Potency, µM (series often up to 46.1 µM), most hits filed as activators. 410,000 compounds, 0.063% hits. AID 1347071, 2019; also: potency is read from the fitted curve at half-maximal effect; nearly all actives have a fitted effect of over 55% in size
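Yeast A-beta toxicity model in growth medium with pinned compounds, 48 h at 30 C; growth read as absorbance at 600 nm. Normalized to FeCl3/clioquinol equimolar mix (positive) and DMSO (negative).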
CCT chaperon mod – High-Throughput Screening for Modulators of Cytosolic Chaperonin Activity; purified chaperonin ATPase assay, HTRF ADP detection, 30 min; activity change, % (no concentration beside the values), hits read low; AID 651819, 2012; 360,000 compounds, 0.3% hits; in the data active = activity change below about -30%; also: % is scaled to controls: 0 for no effect and ±100 for the full control effect
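TRiC at 40 or 20 nM final (batch-dependent) in 30 mM Tris pH 7.4, 100 mM KCl, 5 mM MgCl2, 1 mM DTT, with compound at single 76 uM and 10 uM ATP, 30 min at 37 deg C. ADP detected by HTRF Transcreener, 665/615 ratio.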
aSyn yeast inh – qHTS of alpha-syn Inhibitors. Yeast expressing alpha-synuclein, growth rescue, BacTiter-Glo, 24 h. Potency, µM (highest dose often 46.1 µM), without a hit: at the top dose growth rescue (activation), actives largely listed as activators. 370,000 compounds, 0.14% hits. AID 652106, 2013; also: potency is read from the fitted curve at half-maximal effect; % of control where 0% means no effect; nearly all actives have a fitted effect of over 65% in size
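Galactose-induced alpha-syn yeast (OD600=0.02, raffinose-pregrown) + pinned cpd, 24 hr, 30 deg C; growth by BacTiter-Glo luminescence. Growth restoration scores as activation.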
* marks the source's active call; other numbers are inactive results; i = inactive; ? = inconclusive; / = not tested or not shown; ! = not confirmed by another sample; [ ] = remark or other dose. In the library only some 2.3% were active in any assay of this set; here they are far more common. Unless noted, calls follow the shape of the dose curve; as a rule, active = well fitted curve in the direction sought with a large enough effect; inconclusive = small, poorly fitted or top-dose-only effect, or another doubt; inactive = no such curve, though single readings can be large; an effect the other way counts as inactive or inconclusive.

SMILES	TDP43 rescue	Mm-Cpn inhibitor	FUS suppressor	Abeta yeast res	CCT chaperon mod	aSyn yeast inh
Cc1ccccc1-n1c(/C=C/c2c(C)[nH]c3ccccc23)nc2ccccc2c1=O	16µM*	/	i	i	/	/
O=C(NCCc1ccc(F)cc1)C(=O)NCC(c1cccs1)S(=O)(=O)c1ccc(Cl)cc1 (stereo not drawn)	?	/	i	i	/	/
CCc1cc(=O)oc2cc(C)cc(OCC(=O)N3CCC(C(=O)O)(c4ccccc4)CC3)c12	16%	-4%	i	i	0	6%
COc1ccc(C2CC(c3c(O)n(CCc4ccccc4)c(=O)[nH]c3=O)=NN2)cc1OC (stereo not drawn)	-1%	1%	22µM*	i	1	-9%
Nc1c(C(=O)NC2CCCC2)c2nc3ccccc3nc2n1CC1CCCO1 (stereo not drawn)	13µM*	-5%	?	i	-1	-2%
Cc1ccc(C(=O)Nc2c(C(=O)Nc3ccc(C)c(C)c3)sc3nc(C)cc(C)c23)cc1	?	/	i	i	/	/
CCOc1ccc(/C=C/c2nc(C#N)c(NCc3ccccc3)o2)cc1	?	/	i	i	/	/
NC(Cc1ccc(C(F)(F)F)cc1)c1csc(Nc2nncc3ccccc23)n1 (stereo not drawn)	?	/	?	i	0	-54%
Cc1ccccc1-n1c(-c2ccc([N+](=O)[O-])cc2)nc2ccccc2c1=O	?	-1%	i	i	0	20µM*
Nc1ccc(Cl)cc1C(=O)c1ccccc1Cl	20µM*	0%	i	i	3	?
CC(=O)N1CCN(c2ccc(OC[C@H]3CO[C@](Cn4ccnc4)(c4ccc(Cl)cc4Cl)O3)cc2)CC1	?	4%	i	i	-2	5.2µM*!
O=C(N/N=C/c1c(O)n(Cc2ccc(F)cc2)c(=O)[nH]c1=O)c1ccccc1	27%	1%	i	i	-3	0%
CSc1ccccc1NC(=O)CN(C)CC(=O)c1[nH]c(C)c(C(C)=O)c1C	?	1%	i	i	1	-2%
CCOC(=O)[C@]12Cc3cc(OC)ccc3[C@H]1N(C)C(=O)c1cc(OC)ccc12	?	/	i	i	-2	4%
COC(=O)C1=C(c2ccc3ccccc3c2)C[C@@H]2CC[C@H]1N2C(=O)N1CCCC1	?	-1%	i	i	-2	-2%
C=Cn1ccnc1P(=S)(c1nccn1C=C)C1CCCCC1	0%	-1%	i	i	-77*	-4%
Cc1c(C(c2ccccc2Cl)c2c(O)c3ccccc3oc2=O)c(=O)n(-c2ccccc2)n1C (stereo not drawn)	7.9µM*	1%	i	i	-2	11%
OC1(c2ccc(Cl)cc2)CCN(Cc2c[nH]c3ccccc23)CC1	?	/	i	i	0	2%
O=C(CN1CCN(C(=O)CNC(=O)c2ccc(-c3ccccc3)cc2)CC1)Nc1ccccc1Cl	?	/	i	i	-2	7%
CC(=O)N1CCN(c2ccc(OC[C@@H]3CO[C@@](Cn4ccnc4)(c4ccc(Cl)cc4Cl)O3)cc2)CC1	/	/	/	/	/	3.2µM*
Cc1cc(=O)oc2c(C)c(OC3CCCCC3=O)ccc12 (stereo not drawn)	?	-1%	i	i	0	6%
C[C@]12CCC(=O)C(O)=C1CC[C@@H]1[C@@H]2CC[C@]2(C)C(=O)CC[C@@H]12	13µM*	-8%[15.4 µM]	i	i	-1	3%
COc1cc2c(ccc3c4cc(OC)c(OC)cc4c[n+](C)c23)cc1O	11µM*	/	/	i	-1	7%
CC12CCC3c4ccc(O)c([N+](=O)[O-])c4CCC3C1CCC2=O (stereo not drawn)	?	/	i	i	1	4%
O=C(C(=O)N1CC=C(c2ccccc2)CC1)c1c[nH]c2ccccc12	16µM*	-1%	i	i	-5	?
SMILES	TDP43 rescue	Mm-Cpn inhibitor	FUS suppressor	Abeta yeast res	CCT chaperon mod	aSyn yeast inh
CCC(=NCc1ccco1)c1c(O)n(C2CCCCC2)c(=O)[nH]c1=O	0%	-1%	i	i	-1	-15%
O=C(Oc1ccc(Cl)cc1)N1CCOCC1	20µM*	0%	i	i	-2	5%
CCCCC[C@H]1CCCCC[C@H](O)C[C@H](O)[C@@H](O)/C=C/C(=O)O1	21%	/	i	i	-2	8%
CC1=CC(=O)OC2CC3OC4C[C@@H](C)C5OC6CC7O[C@]8(C)C/C=C\C9OC%10CC%11OC(CC(C)C%12OCCO%12)CC(O)[C@]%11(C)OC%10CC9OC8C[C@]7(C)O[C@]6(C)CCC5OC4C[C@]3(C)OC12 (stereo partly drawn)	8%	1%	10µM*	i	1	-9%
O=C(Nc1ccc2c(c1)OCO2)c1cccn(Cc2cccc(F)c2)c1=O	11%	/	i	i	/	/
COC(=O)C1=C(c2ccc(OC(F)(F)F)cc2)C[C@@H]2CC[C@H]1N2C(=O)N1CCCCC1	35µM*	-17%	?	i	-6	-22%
COc1ccccc1NC(=O)CCn1cnc2onc(-c3ccc(F)cc3)c2c1=O	?	/	?	i	/	/
Cn1c(O)c(C2=NNC(c3ccc(Cl)cc3)C2)c(=O)n(C)c1=O (stereo not drawn)	?	-1%	i	14µM*	-1	-12%
COC(=O)C1=C(c2ccc(-c3ccccc3)c(F)c2)C[C@@H]2CC[C@H]1N2C(=O)N1CCOCC1	20µM*	-1%	?	i	-2	-6%
COC(=O)C1(C(=O)OC)C[C@H](c2ccc(OC)cc2)N(Cc2ccccc2OC)[C@@H]1c1ccccc1	5%	/	i	i	/	?
COc1ccc(CCn2c(O)c(C=NCc3cccnc3)c(=O)[nH]c2=O)cc1OC	1%	0%	i	?	-1	5%
Cc1c(CCC(=O)N2CCCCC2)c(=O)oc2cc3occ(C(C)(C)C)c3cc12	?	/	i	i	/	/
Cc1cc(O)c2c(c1)OC(C)(C)C1=C2CC(C)CC1 (stereo not drawn)	13µM*	-2%	i	i	2	22%
Cc1cc(C(=O)OCC(=O)Nc2ccc(F)cc2)c(C)n1C1CC1	35µM*	0%	/	i	-3	29%
CCCCC[C@H]1CCCCC[C@H](O)C[C@@H](O)[C@H](O)/C=C/C(=O)O1	26%	/	i	i	0	2%
COC(=O)c1ccc(NC2=C(Cl)C(=O)OC2OC(=O)c2ccccc2)cc1 (stereo not drawn)	22µM*	-1%	i	i	1	3%
